This note sets out measurements from PubChem BioAssay (NCI).

The structures appear in SMILES notation. The panel holds about 83,000 compounds, 20% with a hit somewhere; the sample as a whole holds those more often.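 48-hour exposure, single concentration, 96-well plates; percent growth endpoint where 0 means no net growth. Active: below 10.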 Values without a mark were called inactive. Active and inactive are the calls of the source.

Experiment in all cases: NCI-60 one-dose screen, 48 h (100 = growth as untreated, 0 = no growth, -100 = all killed)
The test system of one test is SK-MEL-2 melanoma. As to conditions: 10 µM unless noted.
The subject of another test is EKVX NSCLC. As to conditions: 10 µM unless noted.
For another test, the system named is SN12C renal. As to conditions: 10 µM unless noted.
A further test concerns UO-31 renal. As to conditions: 10 µM unless noted.
Another test concerns TK-10 renal. As to conditions: 10 µM unless noted.
Another test concerns ACHN renal. As to conditions: 10 µM unless noted.
For a further test, the system named is A498 renal. As to conditions: 10 µM unless noted.
The next test has as its system CCRF-CEM leukemia. As to conditions: 10 µM unless noted.
The test system of a further test is OVCAR-8 ovarian. As to conditions: 10 µM unless noted.
The next test concerns OVCAR-5 ovarian. As to conditions: 10 µM unless noted.
The next test concerns OVCAR-4 ovarian. As to conditions: 10 µM unless noted.
A further test has as its system SK-OV-3 ovarian. As to conditions: 10 µM unless noted.
For another test, the system named is IGROV1 ovarian. As to conditions: 10 µM unless noted.
For a further test, the system named is OVCAR-3 ovarian. As to conditions: 10 µM unless noted.
Another test has as its system HS 578T breast. As to conditions: 10 µM.
A further test deals with NCI/ADR-RES ovarian. As to conditions: 10 µM unless noted.
The test system of another test is RPMI-8226 leukemia. As to conditions: 10 µM unless noted.
The test system of another test is MOLT-4 leukemia. As to conditions: 10 µM unless noted.
For a further test, the system named is SR leukemia. As to conditions: 10 µM unless noted.
The subject of a further test is CAKI-1 renal. As to conditions: 10 µM unless noted.

As to `CCCCCNCCCCCNc1cc(OC)cc2cccnc12`, the growth is 99% in the test on SK-MEL-2 melanoma; 101% in the test on EKVX NSCLC; 92.7% in the test with SN12C renal; 46% in the test on UO-31 renal; 78.7% in the test with TK-10 renal; 94.3% in the test on ACHN renal. In addition, the growth with A498 renal is 75%; in the test with CCRF-CEM leukemia, 95.2%; with OVCAR-8 ovarian, 101%; in the test with OVCAR-5 ovarian, 87.2%; in the test with OVCAR-4 ovarian, 37.1%; in the test on SK-OV-3 ovarian, 91.2%. Moreover, the growth in the test on IGROV1 ovarian is 98.3%; with OVCAR-3 ovarian it was 75.6%; in the test on HS 578T breast, 102%; in the test with NCI/ADR-RES ovarian, 88.6%.
For `C=CCn1c(SCC(=O)Nc2ccc(/C(C)=N\O)cc2)nnc1-c1cc(-c2ccc(Cl)cc2)nc2ccccc12`, the growth in the test with SK-MEL-2 melanoma was 28.5%; in the test on EKVX NSCLC it was 32%; in the test on SN12C renal it was 33.7%; in the test with UO-31 renal it was -12.5% (active); with TK-10 renal it was 31.8%; with ACHN renal, 20.2%. The growth is 21.9% in the test with A498 renal; 11.1% in the test with CCRF-CEM leukemia; 9% (active) in the test with RPMI-8226 leukemia; 24% with OVCAR-8 ovarian; 56.7% with OVCAR-5 ovarian; 35% in the test on OVCAR-4 ovarian. The growth with SK-OV-3 ovarian was 52.6%; in the test on IGROV1 ovarian it was -13.8% (active); in the test on OVCAR-3 ovarian, 31.1%; with HS 578T breast, 67.1%; with NCI/ADR-RES ovarian, 2.18% (active).
Turning to `Fc1cc(-c2nnc3sc(-c4ccc(Cl)cc4)nn23)c(Cl)cc1Cl`, the growth in the test with SK-MEL-2 melanoma was 95.7%; in the test on EKVX NSCLC, 96.2%; in the test with SN12C renal, 103%; in the test on UO-31 renal, 78.1%; with TK-10 renal, 99.9%; in the test with ACHN renal, 101%. Also, the growth in the test on CCRF-CEM leukemia is -75.3% (active); with MOLT-4 leukemia, 60.6%; with SR leukemia, 61.1%; in the test with RPMI-8226 leukemia, 102%; in the test on OVCAR-8 ovarian, 100%; in the test with OVCAR-5 ovarian it was 101%. Besides, the growth is 92.5% with OVCAR-4 ovarian, 107% in the test with SK-OV-3 ovarian, 100% in the test on IGROV1 ovarian and 104% in the test on NCI/ADR-RES ovarian.
As to `COC(=O)c1cc2oc(/C=N/NC(=O)c3cc4oc(-c5cccc(C(F)(F)F)c5)cc4[nH]3)cc2n1Cc1ccccc1`, the growth with SK-MEL-2 melanoma is 107%; in the test with EKVX NSCLC, 117%; in the test with SN12C renal it was 104%; with UO-31 renal, 91.5%; in the test on TK-10 renal it was 86.3%; with ACHN renal, 106%. In addition, the growth was 85.8% in the test on A498 renal; -26% (active) in the test on CCRF-CEM leukemia; 77.8% in the test on MOLT-4 leukemia; 33% in the test on SR leukemia; 85.6% in the test with RPMI-8226 leukemia; 75.2% with OVCAR-8 ovarian. The growth was 104% in the test on OVCAR-4 ovarian; 110% in the test on SK-OV-3 ovarian; 111% with OVCAR-3 ovarian; 87.5% with HS 578T breast; 97.9% in the test on NCI/ADR-RES ovarian.
As to `c1ccc(C2=Nc3ccccc3SC2)cc1`, the growth with SK-MEL-2 melanoma is 105%; in the test with EKVX NSCLC, 87.3%; with SN12C renal, 107%; in the test with UO-31 renal it was 67.8%; in the test on TK-10 renal, 105%; in the test with ACHN renal, 95.4%. In addition, the growth in the test on CCRF-CEM leukemia is 86.9%; in the test with MOLT-4 leukemia, 111%; in the test on SR leukemia, 107%; in the test on RPMI-8226 leukemia it was 93.8%; in the test on OVCAR-8 ovarian it was 101%; in the test on OVCAR-5 ovarian it was 98.6%. In addition, the growth with OVCAR-4 ovarian was 91.5%; with SK-OV-3 ovarian, 110%; in the test on IGROV1 ovarian it was 88.6%; with OVCAR-3 ovarian, 99.4%; in the test on NCI/ADR-RES ovarian it was 113%.
On to `C=C(C)C1CCC2(C(=O)O)CCC3(C)C(CCC4C5(C)CCC(O)C(C)(C)C5CCC43C)C12` (configuration not stated), for which the growth in the test on SK-MEL-2 melanoma is 25.4%; in the test on EKVX NSCLC, 48.1%; in the test on SN12C renal, 26.8%; in the test with UO-31 renal, 21.5%; in the test on TK-10 renal, 12.8%; in the test on ACHN renal, 24.2%. For the same compound, the growth in the test on CAKI-1 renal was -5.47% (active); in the test with CCRF-CEM leukemia, 3.16% (active); with MOLT-4 leukemia, 11.3%; in the test with SR leukemia, 9.38% (active); in the test with RPMI-8226 leukemia, 7.96% (active); in the test with OVCAR-4 ovarian it was -40.7% (active). In addition, the growth in the test with SK-OV-3 ovarian was 28%; with IGROV1 ovarian, 7.47% (active); in the test with OVCAR-3 ovarian, -56.1% (active); in the test on NCI/ADR-RES ovarian, -54% (active).
For the compound `Cc1[nH]n(C(=O)c2ccncc2)c(=O)c1N=Nc1ccc(O)c(C(=O)O)c1`, the growth was 159% with SK-MEL-2 melanoma; 127% in the test with EKVX NSCLC; 93.6% in the test on SN12C renal; 78.9% in the test on UO-31 renal; 83.2% in the test on TK-10 renal; 106% in the test on ACHN renal. Besides, the growth in the test with A498 renal was 110%; with CCRF-CEM leukemia, -36.1% (active); in the test with MOLT-4 leukemia, 87.4%; in the test on SR leukemia, 10.1%; with RPMI-8226 leukemia it was 51.5%; with OVCAR-8 ovarian it was 115%. In addition, the growth in the test with OVCAR-5 ovarian is 123%; with OVCAR-4 ovarian it was 109%; in the test with SK-OV-3 ovarian it was 108%; with IGROV1 ovarian it was 94.7%; in the test on OVCAR-3 ovarian, 105%; with HS 578T breast it was 96.2%. The growth in the test on NCI/ADR-RES ovarian is 110%.
With `Cc1ccc(O)c(Cc2ccccc2)c1`, the growth with SK-MEL-2 melanoma is 93.8%; with EKVX NSCLC it was 116%; in the test on SN12C renal, 90.3%; in the test on UO-31 renal, 84%; with TK-10 renal, 100%; in the test with ACHN renal, 100%. Moreover, the growth is 99.9% in the test with A498 renal; 103% with CCRF-CEM leukemia; 102% in the test with OVCAR-8 ovarian; 104% with OVCAR-5 ovarian; 108% in the test on OVCAR-4 ovarian; 110% in the test with SK-OV-3 ovarian. Moreover, the growth in the test on IGROV1 ovarian was 132%; in the test on OVCAR-3 ovarian it was 100%; in the test on HS 578T breast, 91.3%; in the test on NCI/ADR-RES ovarian, 99.7%.
For `C=CCn1c(SCC(=O)Nc2ccc(/C(C)=N\O)cc2)nnc1-c1cc(-c2ccccc2)nc2ccccc12`, the growth in the test with SK-MEL-2 melanoma was 72.1%; in the test with EKVX NSCLC, 55%; in the test on SN12C renal, 69.3%; in the test with UO-31 renal, 40.6%; with TK-10 renal, 74.5%; in the test with ACHN renal, 38.4%. For the same compound, the growth in the test with A498 renal is 65.1%; in the test with CCRF-CEM leukemia it was 18.2%; in the test on MOLT-4 leukemia, 3.61% (active); in the test on RPMI-8226 leukemia it was 47.1%; with OVCAR-8 ovarian, 53.5%; with OVCAR-5 ovarian, 85.8%. For the same compound, the growth with OVCAR-4 ovarian is 75%; in the test on SK-OV-3 ovarian it was 79.6%; with IGROV1 ovarian it was 0.364% (active); in the test on OVCAR-3 ovarian, 58.3%; with HS 578T breast, 85.8%; in the test with NCI/ADR-RES ovarian, 52.8%.
